{"source": "PubChem BioAssay AID504832", "about": "(National Center for Advancing Translational Sciences (NCATS), 2011)", "note": "In all, about 310,000 compounds went through this assay and about 18,000 (5.8%) were called active. A call without a number means that no potency is given here. About 22% were inconclusive and are not listed. Calls come from the whole dose curve; as a rule, active = well fitted inhibition curve with a large enough effect; inconclusive = small, poorly fitted or top-dose-only effect, or another doubt; inactive = no such curve, though single readings can be large or run the other way. Only a selection was taken, and actives are over-represented in it overall. Potency is the fitted concentration of half-maximal effect."}
{"assay": "Primary qHTS for delayed death inhibitors of the malarial parasite plastid, 48 hour incubation", "conditions": "P. falciparum luciferase growth in erythrocytes; series mostly up to 28.7 µM", "summary_of_the_method": "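Luminescence readout; reporter = integrated firefly luciferase in P. falciparum. RBC culture at 2% hematocrit, 0.1% parasitemia final, 37 C/5% CO2; decreased signal taken as growth inhibition.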"}
{"smiles": "CCOCCOC(=O)C1=C(C)NC(=O)NC1c1ccc2c(c1)OCO2", "note": "(stereo not drawn)", "Potency": "inactive"}
{"smiles": "Cc1ccc(NC(=O)COc2ccc(/C=N\\NC(=O)c3cccnc3)cc2)cc1C", "Potency": "inactive"}
{"smiles": "COc1ccc(S(=O)(=O)N2CCN(C(=O)N(C)C)C2C)cc1", "note": "(stereo not drawn)", "Potency": "inactive"}
{"smiles": "O=C(CSc1ccc(-c2cccs2)nn1)Nc1ccccc1F", "Potency": "inactive"}
{"smiles": "CN1CCc2ccccc2C1Cc1ccccc1NC(=O)c1sc2ccccc2c1Cl", "note": "(stereo not drawn)", "Potency": "8.28 µM (active)"}
{"smiles": "CCOC(=O)C1CCN(C(=O)CC2C(=O)N(Cc3ccccc3)C(C)c3nc4ccccc4n32)CC1", "note": "(stereo not drawn)", "Potency": "7.38 µM (active)"}
{"smiles": "COc1ccc(-n2cc(CN(C)Cc3n[nH]c(=O)[nH]3)c(-c3cccc(F)c3)n2)cc1", "Potency": "inactive"}
{"smiles": "COc1ccc(NC(=O)N2CCC(Cc3ccccc3)CC2)cc1", "Potency": "inactive"}
{"smiles": "CC(C)N(C(=O)COC(=O)c1ccccc1C(=O)N1CCN(c2ccc(F)cc2)CC1)C(C)C", "Potency": "inactive"}
{"smiles": "c1ccc(C(c2ccccc2)N2CCN(Cc3nnnn3C3CCCCC3)CC2)cc1", "Potency": "8.28 µM (active)"}
{"smiles": "O=C(c1ccccc1)c1ccc(OCC(O)CN2CCCC2)cc1", "note": "(stereo not drawn)", "Potency": "inactive"}
{"smiles": "CCN(CC(=O)NCC(=O)Nc1cccc(C)c1C)Cc1ccccc1", "Potency": "inactive"}
{"smiles": "CCC(C)[C@H](NC(=O)N1c2ccccc2NC(=O)[C@@H]1C(C)C)C(=O)N[C@@H](Cc1ccccc1)C(=O)O", "note": "(stereo partly drawn)", "Potency": "inactive"}
{"smiles": "CCCCn1c(N)c(N(CC)C(=O)c2ccccc2C(F)(F)F)c(=O)[nH]c1=O", "Potency": "inactive"}
{"smiles": "CN1CCN(c2nc(Nc3ccc(O)cc3)nc3ccccc23)CC1", "Potency": "2.94 µM (active)"}
{"smiles": "CSCc1nnc(NC(=O)c2ccc(S(=O)(=O)N3CCCCC3C)cc2)o1", "note": "(stereo not drawn)", "Potency": "inactive"}
{"smiles": "CCc1cccc(C)c1NC(=O)COC(=O)CNC(=O)c1cccs1", "Potency": "inactive"}
{"smiles": "CCOc1ccc(C(=O)COC(=O)c2ccc(-n3cnnn3)cc2)cc1", "Potency": "inactive"}
{"smiles": "CC1(C)Cc2c(cnn2-c2cccc(F)c2)C(NC(=O)c2cc[n+]([O-])cc2)C1", "note": "(stereo not drawn)", "Potency": "inactive"}
{"smiles": "Cc1ccccc1C(=O)NC(=S)Nc1ccc(N2CCN(C(=O)c3ccccc3)CC2)cc1", "Potency": "inactive"}
{"smiles": "CC(=O)Nc1ccc(NC(=O)CCCNC(=O)c2ccc(Cl)cc2)cc1", "Potency": "inactive"}
{"smiles": "CCn1nc(C)c(CNC(=O)C2CCC(=O)N(Cc3cccc(F)c3)C2)c1C", "note": "(stereo not drawn)", "Potency": "inactive"}
{"smiles": "OC(CNCc1ccc(Cl)c(Cl)c1)c1ccccc1", "note": "(stereo not drawn)", "Potency": "5.86 µM (active)"}
{"smiles": "O=[N+]([O-])c1cc(C(F)(F)F)ccc1NCCc1ccncc1", "Potency": "inactive"}
{"smiles": "CCC(c1nnnn1C1CCCC1)N1CCN(C(=O)c2ccco2)CC1", "note": "(stereo not drawn)", "Potency": "8.28 µM (active)"}
{"smiles": "NC(=O)c1cc2ccccc2o/c1=N/NC(=O)c1cccc(F)c1", "Potency": "inactive"}
{"smiles": "CCOC(=O)c1cc(-c2ccccc2C)n(Cc2cc(C)no2)n1", "Potency": "inactive"}
{"smiles": "CC(NC(=O)c1cc2cc(Cl)ccc2oc1=N)c1ccccc1", "note": "(stereo not drawn)", "Potency": "inactive"}
{"smiles": "CN1CCN(c2ccc(S(=O)(=O)Nc3ccccc3)cc2[N+](=O)[O-])CC1", "Potency": "inactive"}
{"smiles": "COc1cccc(C(O)c2nc3ccccc3n2C)c1", "note": "(stereo not drawn)", "Potency": "inactive"}
{"smiles": "CSc1ccc(S(=O)(=O)N2CCC(C(=O)NCc3ccncc3)CC2)cc1", "Potency": "inactive"}
{"smiles": "COc1ccc(NS(=O)(=O)c2cc(NC(=O)C3CCCCC3)ccc2N2CCOCC2)cc1", "Potency": "10.4 µM (active)"}
{"smiles": "Cn1c(-c2ccc(F)cc2)cc2onc(-c3ccccc3Cl)c2c1=O", "Potency": "inactive"}
{"smiles": "COc1ccc(/C=C/C(=O)OCC(=O)Nc2cccc(Oc3ccccc3)c2)c(OC)c1", "Potency": "inactive"}
{"smiles": "O=C1[C@H]2[C@@H](c3ccc(Cl)cc3)N3C(=O)N(c4cccc(F)c4)C(=O)[C@@]3(Cc3ccccc3)[C@H]2C(=O)N1C1CCCCC1", "Potency": "9.28 µM (active)"}
{"smiles": "CCOC(=O)c1nnn2c1nc(N1CCN(c3ccccc3)CC1)c1ccccc12", "Potency": "5.22 µM (active)"}
{"smiles": "Cc1ccc(-n2c(SCC(=O)N/N=C/C=C/c3ccccc3[N+](=O)[O-])nc3ccccc3c2=O)cc1", "Potency": "13.1 µM (active)"}
{"smiles": "COc1ccc(S(=O)(=O)n2nc(C)c(S(=O)(=O)N3CCOCC3)c2C)cc1", "Potency": "inactive"}
{"smiles": "O=C(COC(=O)c1ccccc1F)Nc1cc(S(=O)(=O)N2CCOCC2)ccc1N1CCCC1", "Potency": "inactive"}
{"smiles": "CNc1nc(Nc2ccc(C)c(Cl)c2)nc(N)c1[N+](=O)[O-]", "Potency": "inactive"}
{"smiles": "COc1cc(NC(=O)CSC(=S)N2CCCC2)c(OC)cc1Cl", "Potency": "inactive"}
{"smiles": "COc1ccc(-c2ocnc2C(=O)Nc2ccc3c(c2)CCC3)cc1", "Potency": "inactive"}
{"smiles": "CC(C)C(c1nnnn1C1CCCC1)N1CCN(c2ccccc2F)CC1", "note": "(stereo not drawn)", "Potency": "inactive"}
{"smiles": "O=C(COc1ccccc1)NCCc1nc2ccccc2[nH]1", "Potency": "inactive"}
{"smiles": "O=C(CN1CCCCCC1)Nc1c(Cl)cc(Cl)cc1Cl", "Potency": "inactive"}
{"smiles": "COc1ccc(Cl)cc1NC(=O)COc1ccc2c(c1)OCO2", "Potency": "inactive"}
{"smiles": "COc1cc(C(=O)N2CCN(C3CCC(C)CC3)CC2)cc(OC)c1OC", "note": "(stereo not drawn)", "Potency": "inactive"}
{"smiles": "c1ccc2c(c1)CCc1snnc1-2", "Potency": "inactive"}
{"smiles": "CC(=O)c1ccc(Cc2ncc(C(F)(F)F)cc2Cl)s1", "Potency": "13.1 µM (active)"}
{"smiles": "CCN1CCN(C(=O)C2CCCN(S(=O)(=O)c3ccc(OC)c(OC)c3)C2)CC1", "note": "(stereo not drawn)", "Potency": "inactive"}
{"smiles": "S=C(NCCc1ccccc1)N1CCCCC1", "Potency": "inactive"}
{"smiles": "CC(C)C[C@H](NC(=O)C1CC(=O)N(c2ccc3c(c2)OCCO3)C1)C(=O)NC1CCCC1", "note": "(stereo partly drawn)", "Potency": "inactive"}
{"smiles": "COc1ccc(CCNC(=O)CN(c2ccccc2)S(C)(=O)=O)cc1OC", "Potency": "inactive"}
